The record followed here is PubChem BioAssay (EPA / NIEHS).

Each structure is given as a SMILES string. Inconclusive results are not listed. The source made the active and inactive calls. Rule for the calls: active = hit-call score of the fitted dose curve at least 0.9, where 1 is the maximum; inconclusive = response in the unintended direction; inactive = score below 0.9.

Sequence of Broad substrate specificity ATP-binding cassette transporter ABCG2 (Homo sapiens) (Q9UNQ0 whole entry, looked up): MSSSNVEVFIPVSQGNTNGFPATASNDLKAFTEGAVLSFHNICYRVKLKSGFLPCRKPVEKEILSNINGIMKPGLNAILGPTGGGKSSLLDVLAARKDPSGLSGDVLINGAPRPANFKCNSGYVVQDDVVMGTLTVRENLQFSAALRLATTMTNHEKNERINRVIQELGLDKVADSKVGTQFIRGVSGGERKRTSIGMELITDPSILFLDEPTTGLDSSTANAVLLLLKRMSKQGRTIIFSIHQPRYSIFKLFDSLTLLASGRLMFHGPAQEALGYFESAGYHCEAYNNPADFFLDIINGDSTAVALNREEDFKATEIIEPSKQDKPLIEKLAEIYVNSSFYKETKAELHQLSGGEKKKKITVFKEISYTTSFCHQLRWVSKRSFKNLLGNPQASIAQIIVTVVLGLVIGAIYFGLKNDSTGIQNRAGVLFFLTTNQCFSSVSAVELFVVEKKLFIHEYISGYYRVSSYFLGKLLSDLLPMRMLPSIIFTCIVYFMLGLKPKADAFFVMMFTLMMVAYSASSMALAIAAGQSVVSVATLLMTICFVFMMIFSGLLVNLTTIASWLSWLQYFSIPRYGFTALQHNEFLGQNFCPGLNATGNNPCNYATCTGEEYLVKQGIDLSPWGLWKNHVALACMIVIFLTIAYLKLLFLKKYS

Read-out in the assay: Broad substrate specificity ATP-binding cassette transporter ABCG2 (Homo sapiens) (UniProt Q9UNQ0)
Briefly: CLD_ABCG2_24hr: CellzDirect (CLD) Gene Expression Assay for ABC Transporter (ABCG2) at 24 hours (AID 2283685). As to the method: CLD_24hr is a cell-based, multiplexed-readout assay that uses hepatocyte, a human liver primary cell, with measurements taken at 24 hours after chemical dosing in a 96-well plate.CLD_ABCG2_24hr is one of 16 assay component(s) measured or calculated from the CLD_24hr assay. It is designed to make measurements of mRNA induction, a form of inducible reporter, as detected with chemiluminescence signals by Quantitative Nuclease Protection Assay (qNPA) technology.Data from the assay component CLD_ABCG2_24hr was analyzed at the endpoint, CLD_ABCG2_24hr, in the positive analysis fitting direction relative to DMSO as the negative control and baseline of activity. Using a type of inducible reporter, gain-of-signal activity can be used to understand changes in the reporter gene as they relate to the gene ABCG2. Furthermore, this assay endpoint can be referred to as a primary readout. To generalize the intended target to other relatable targets, this assay endpoint is annotated to the transporter intended target family, where subfamily is ABC transporter.
Human hepatocyte cultures were treated daily for two consecutive days with fresh dosing solutions containing appropriate concentrations of the 320 ToxCast chemicals (chemical identities were blinded to CellzDirect and other ToxCast collaborators), vehicle control (0.2% DMSO), and positive control inducers as summarized in Table 1. Due to the large number of treatment groups and chemicals examined, the ToxCast chemicals were divided into two groups (spanning two independent cultures of hepatocytes from separate donor preparations (Hu778: ToxCast plates 1 and 2; Hu776: ToxCast plates 3 and 4). Each preparation of human hepatocyte cultures was treated with respective vehicle control, medium only control, set of six positive controls/reference chemicals for the five hepatic receptor pathways, and a subset of eight of the ToxCast chemicals (indoxacarb, pyrithiobac-sodium, norflurazon, cyhalofop-butyl, methomyl, thiram, acetochlor, and propiconazole). These replicate data, coupled with internal replicates designed within the blinded ToxCast chemical library, provided additional data to evaluate interindividual differences between hepatocyte preparations and their potential impact on chemical profiles.Cell morphology and integrity were evaluated using phase-contrast microscopy as an indicator of hepatocyte cell health (Tyson & Green, 1987). Cultures for each treatment group (i.e., media, vehicle [0.2% DMSO], positive control inducers [multiple concentrations], and the ToxCast chemicals [multiple concentrations]) were observed and cell morphology was assessed relative to vehicle control cultures at each harvest time point (0, 6, 24, or 48 h). […] Images were evaluated at the conclusion of the study to assess changes in cell integrity and account for the effects of chemical exposure on uncharacteristic changes in concentration-dependent gene expression profiles. The results from these determinations of apparent cytotoxicity were annotated (yes/no) alongside the corresponding qNPA data for reference.At the conclusion of each treatment period, hepatocyte cultures (96-well) were washed with 1 volume of HBSS, lysed by addition of 25 ul ArrayPlate lysis buffer (HTG, Tucson, AZ), and 70 ul/well of Denaturation Oil, denatured by incubation at 95C for 10 min, and frozen at approximately -70C until analysis by nuclease protection assay (qNPA) (Roberts et al., 2007). For qNPA analysis, cell lysates were thawed at 50C for approximately 30 min, qNPA probes were added, and samples were incubated at 95C for 10 min to begin the detection process by denaturing the target RNA, dissociating the duplexes and secondary structure hybridization. At the conclusion of the hybridization period, S1 nuclease reagent was added to each sample to digest all nonprotected nucleotides at 50C for 60-90 min. […]
Regarding `CC(C)Oc1cc(-n2nc(C(C)(C)C)oc2=O)c(Cl)cc1Cl`, the outcome was inactive. `CC(C)(C)c1ccc(CSc2cnn(C(C)(C)C)c(=O)c2Cl)cc1`: the call was inactive. Turning to `CCCCNC(=O)n1c(NC(=O)OC)nc2ccccc21`, the compound was classed as inactive. As for `Oc1ccccc1-c1ccccc1`, the entry is “inactive”. Next, `C=CCC1=C(C)[C@@H](OC(=O)[C@@H]2[C@@H](C=C(C)C)C2(C)C)CC1=O`: “inactive”; `O=C(O)COc1nc(Cl)c(Cl)cc1Cl`: “inactive”; `CCCC1COC(Cn2cncn2)(c2ccc(Cl)cc2Cl)O1` (configuration not stated): “inactive”. Regarding `CCCCOC(=O)c1ccccc1C(=O)OCCCC`, the compound was classed as inactive. Next, `COC(=O)C(C)Oc1ccc(Oc2ccc(Cl)cc2Cl)cc1` (configuration not stated): “inactive”; `COc1nc(C)nc(NC(=O)NS(=O)(=O)c2ccccc2Cl)n1`: “inactive”. For `N#Cc1nn(-c2c(Cl)cc(C(F)(F)F)cc2Cl)c(N)c1S(=O)C(F)(F)F` (configuration not stated), the call was inactive. With `C=CC1(C)OC(=O)N(c2cc(Cl)cc(Cl)c2)C1=O` (configuration not stated), the result was inactive. Next, `COC(=O)N(OC)c1ccccc1COc1ccn(-c2ccc(Cl)cc2)n1`: “inactive”. For the compound `COc1cnc(OC)n2nc(NS(=O)(=O)c3c(OCC(F)F)cccc3C(F)(F)F)nc12`, the outcome was inactive. For `COP(=S)(OC)Oc1nc(Cl)c(Cl)cc1Cl`, the result was inactive.

In the case of `OC(c1ccc(Cl)cc1)(c1cncnc1)c1ccccc1Cl` (configuration not stated), the compound was called inactive. As for `COc1nc(C)nc(NC(=O)NS(=O)(=O)c2ccccc2CCC(F)(F)F)n1`, the entry is “inactive”; as for `CCOC(=O)CC(SP(=S)(OC)OC)C(=O)OCC` (configuration not stated), “inactive”; as for `CC1COC(Cn2cncn2)(c2ccc(Oc3ccc(Cl)cc3)cc2Cl)O1` (configuration not stated), “inactive”.

In the case of `CNC(=O)ON=CC(C)(C)SC`, the result was inactive. Next, `CCON=C(CC)C1=C(O)CC(c2c(C)cc(C)cc2C)CC1=O` (configuration not stated): “inactive”.

Turning to `CO/C=C(/C(=O)OC)c1ccccc1Oc1cc(Oc2ccccc2C#N)ncn1`, the call was inactive. As for `COc1nc(NC(C)C)nc(NC(C)C)n1`, the entry is “inactive”; as for `CC(Oc1ccc(Cl)cc1Cl)C(=O)O` (configuration not stated), “inactive”.

Turning to `CCCCNC(=O)OCC#CI`, the compound was classed as inactive. Take `CCOC(=O)C(Cl)Cc1cc(-n2nc(C)n(C(F)F)c2=O)c(F)cc1Cl` (configuration not stated): the compound was classed as inactive. As for `CCc1nn(C)c(C(=O)NCc2ccc(C(C)(C)C)cc2)c1Cl`, the entry is “inactive”; as for `N#CC(CCc1ccc(Cl)cc1)(Cn1cncn1)c1ccccc1` (configuration not stated), “inactive”; as for `C#CCOS(=O)OC1CCCCC1Oc1ccc(C(C)(C)C)cc1` (configuration not stated), “inactive”. On to `CN(C)C(=S)SSC(=S)N(C)C`, for which the compound was called inactive. As for `CS/C(C)=N/OC(=O)N(C)SN(C)C(=O)O/N=C(\C)SC`, the call was inactive. `Cc1c(F)c(F)c(COC(=O)C2C(/C=C(\Cl)C(F)(F)F)C2(C)C)c(F)c1F` (configuration not stated): the call was inactive. As for `C=CCC1=C(C)C(OC(=O)C2C(C=C(C)C)C2(C)C)CC1=O` (configuration not stated), the entry is “inactive”; as for `Cc1ccc(-c2c(Cl)nc(C#N)n2S(=O)(=O)N(C)C)cc1`, “inactive”; as for `Fc1ccc(Oc2ccnc3cc(Cl)cc(Cl)c23)cc1`, “inactive”.

Consider `Cc1cc(Cl)ccc1OCC(=O)O`, for which the outcome was inactive. Next, `CCOP(=S)(OCC)SCn1c(=O)oc2cc(Cl)ccc21`: “inactive”.
